# Data published in PubChem BioAssay (NCATS).
# Results filed as inconclusive are left out. A call without a number means that no potency is given here. Calls of active or inactive are those of the source. Calls come from the whole dose curve; as a rule, active = well fitted curve in the direction sought with a large enough effect; inconclusive = small, poorly fitted or top-dose-only effect, or another doubt; inactive = no such curve, though single readings can be large; an effect the other way counts as inactive or inconclusive.
# Key:
# [1] = molecular target: Aldehyde dehydrogenase, mitochondrial (Homo sapiens) (UniProt P05091); experiment: qHTS for Inhibitors of the Aldehyde Dehydrogenase Family (ALDH2) Primary screen (AID 2061308); conditions: ALDH2 enzyme inhibition qHTS, 1536-well; series mostly up to 56 µM; note: nearly all actives have a fitted effect of over 55% in size
# [2] = molecular target: Retinaldehyde dehydrogenase 3 (Homo sapiens) (UniProt P47895); experiment: qHTS for Inhibitors of the Aldehyde Dehydrogenase Family (ALDH1A3) Primary screen (AID 2061315); conditions: ALDH inhibition qHTS; series mostly up to 56 µM
SMILES,Potency [1],Potency [2]
CCOc1ccc(CCN(C)C(=O)c2cc3sccc3n2Cc2ccccc2)cc1OCC,inactive,inactive
COc1ccccc1C1=Nn2c(nnc2-c2ccccc2C)SC1,inactive,inactive
O=c1c2[nH]c3ccsc3c2cnn1Cc1ccccc1F,inactive,inactive
O=C(OCC#CCSc1nnc(-c2cccc3ccccc23)s1)c1cccs1,inactive,inactive
Cc1ccc(-c2ccc(=O)n(CC(=O)NCCc3ncc[nH]3)n2)cc1,inactive,inactive
O=C(NCCCc1cnc[nH]1)NCCCN(Cc1ccc(Cl)c(Cl)c1)c1ccc(Br)cn1,inactive,inactive
CCn1cnc2c(Nc3cccc(Cl)c3)nc(C#N)nc21,inactive,inactive
N=c1c2c(ccn1CCCc1ccccc1)Oc1ccc3ccccc3c1C2c1ccccc1 (configuration not stated),inactive,inactive
S=C(Nc1ccc(Cl)c(Cl)c1)Nc1nnc(-c2ccncc2)o1,inactive,inactive
COc1cccc(-c2ccc3ncnc(NCc4cccnc4)c3c2)c1,inactive,inactive
Nc1ccc(NC(=O)Nc2nnc(-c3ccncc3)s2)cc1C(F)(F)F,inactive,inactive
NCCCC(=O)Nc1ccc(Cl)cc1C(=O)c1ccc[nH]1,inactive,inactive
O=C(OCC#CCSc1nnc(-c2ccc3ccccc3c2)o1)c1cccs1,inactive,inactive
CC(=O)c1ccccc1-c1csc2ncnc(Sc3nnnn3C)c12,inactive,inactive
CN(C(=O)c1cccs1)c1cccnc1,inactive,inactive
O=C1CCCC2=C1C(c1ccc(Cl)cc1)N=C(Nc1nc3ccccc3o1)N2 (configuration not stated),inactive,inactive
